Assay results from paper PMC4336329 (PLoS ONE, 2015).
Hit rate of the full screen: of about 310,000 compounds, about 14,000 (4.5%) showed an effect of 50% or more. The effect is printed as a negative number. This excerpt belongs to a sample that is enriched for strong results.

What follows are compounds tested against human ether-à-go-go-related gene (hERG) potassium channel (human, UniProt Q12809) (assay: primary screen, population patch clamp on CHO cells stably expressing hERG; higher = less effect of the substance).
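Further: peak tail current of the secondary pulse compared with the same well before compound.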

Sequence of human ether-à-go-go-related gene (hERG) potassium channel (Q12809 whole entry, looked up): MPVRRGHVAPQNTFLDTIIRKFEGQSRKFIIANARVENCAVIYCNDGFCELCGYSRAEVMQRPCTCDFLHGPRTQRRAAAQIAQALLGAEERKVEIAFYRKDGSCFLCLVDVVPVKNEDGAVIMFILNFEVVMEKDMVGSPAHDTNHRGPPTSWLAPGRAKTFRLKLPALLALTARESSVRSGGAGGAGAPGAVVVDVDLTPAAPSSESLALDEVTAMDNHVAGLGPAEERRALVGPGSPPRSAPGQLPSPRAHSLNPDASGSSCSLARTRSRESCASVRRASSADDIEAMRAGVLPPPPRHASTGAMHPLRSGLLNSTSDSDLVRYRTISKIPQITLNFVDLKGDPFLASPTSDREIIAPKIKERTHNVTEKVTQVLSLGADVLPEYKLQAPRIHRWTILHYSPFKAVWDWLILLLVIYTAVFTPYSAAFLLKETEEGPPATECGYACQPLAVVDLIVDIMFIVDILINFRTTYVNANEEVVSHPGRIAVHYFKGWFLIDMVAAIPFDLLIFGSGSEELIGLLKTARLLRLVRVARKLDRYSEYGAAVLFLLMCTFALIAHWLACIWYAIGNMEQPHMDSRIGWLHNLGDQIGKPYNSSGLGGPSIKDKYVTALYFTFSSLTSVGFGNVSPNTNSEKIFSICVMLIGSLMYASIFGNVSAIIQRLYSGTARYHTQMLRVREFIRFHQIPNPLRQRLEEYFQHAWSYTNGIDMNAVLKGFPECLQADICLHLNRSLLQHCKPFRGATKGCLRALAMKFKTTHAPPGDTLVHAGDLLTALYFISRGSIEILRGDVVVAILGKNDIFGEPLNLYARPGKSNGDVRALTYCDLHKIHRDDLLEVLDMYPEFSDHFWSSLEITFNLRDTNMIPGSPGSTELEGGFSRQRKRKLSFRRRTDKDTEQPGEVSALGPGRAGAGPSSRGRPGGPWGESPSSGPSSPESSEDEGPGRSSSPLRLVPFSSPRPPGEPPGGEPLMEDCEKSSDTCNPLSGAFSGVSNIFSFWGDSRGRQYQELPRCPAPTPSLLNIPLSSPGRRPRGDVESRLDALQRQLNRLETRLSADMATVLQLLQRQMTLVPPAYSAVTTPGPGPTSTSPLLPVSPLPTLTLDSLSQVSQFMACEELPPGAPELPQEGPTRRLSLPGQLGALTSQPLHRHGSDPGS

Compared with `COc1ccc(N(CC(=O)NCCSCc2ccc(C)cc2)S(=O)(=O)c2ccccc2)cc1`, `Cc1ccc(CNC(=O)CCn2nc(-c3ccc(Cl)cc3)ccc2=O)cc1` is lower in “hERG current change (%, negative = inhibition) at 10uM” value: 3.04% for the first, -35.3% for the second.

Compared with `O=c1cccc2n1CC1CC2CN(S(=O)(=O)c2ccccc2)C1` (stereo not drawn), `COc1cccc(NC(=O)CN2C(=O)COc3ccc(S(=O)(=O)N4CCOCC4)cc32)c1` is higher in “hERG current change (%, negative = inhibition) at 10uM” value: -3.59% for the first, 15.6% for the second.

Compared with `Cc1cc2occ(CC(=O)N(C)CC(=O)Nc3ccc(F)cc3)c2cc1C`, `CCn1c(C)nnc1SCC(=O)Nc1ccc(C(C)=O)cc1` is higher in “hERG current change (%, negative = inhibition) at 10uM” value: -9.51% for the first, 11.5% for the second.

Going from `COC(=O)CN=C1OC(=O)N2C(=O)C3=C4[C@@H](C[C@H]5C(=O)N(c6ccccc6)C(=O)[C@H]5[C@H]4[C@@]12Cc1ccccc1)[C@H]1C(=O)N(c2ccccc2)C(=O)[C@H]1[C@H]3C` to `COc1ccc(CN(C(=O)CN2C(=O)c3ccccc3S2(=O)=O)C(C(=O)NCC2CCCO2)c2ccco2)cc1` (stereo not drawn), the “hERG current change (%, negative = inhibition) at 10uM” value falls from 4.25% to -4.57%.

Compared with `O=C(Nc1ncnc2sc3c(c12)CCC3)c1ccco1`, `O=C(CSc1ncnc2sc3c(c12)CCCC3)c1ccco1` is higher in “hERG current change (%, negative = inhibition) at 10uM” value: -4.5% for the first, 6.66% for the second.

Compared with `c1ccc(N2CCN(c3ncnc4sc5c(c34)CCC5)CC2)cc1`, `Oc1ccc(N2CCN(c3ncnc4sc5c(c34)CCC5)CC2)cc1` is lower in “hERG current change (%, negative = inhibition) at 10uM” value: 12.4% for the first, -7.35% for the second.

Compared with `O=C(c1ccccc1)N1CCN(c2ncnc3sc4c(c23)CCC4)CC1`, `O=C(c1ccco1)N1CCN(c2ncnc3sc4c(c23)CCC4)CC1` is lower in “hERG current change (%, negative = inhibition) at 10uM” value: -56% for the first, -56.6% for the second.

First: COc1ccc2nc(NC(=O)C3CCN(S(=O)(=O)c4cccs4)CC3)sc2c1
Second: CCOc1ccc(NC(=O)C2CCCN(c3nc(C)cc(C)n3)C2)cc1 (stereo not drawn)
The “hERG current change (%, negative = inhibition) at 10uM” value of the first is lower: -13.6% for the first, 12.4% for the second.

First: COc1cc(OC)cc(C(=O)NC2CCSC2=O)c1 (stereo not drawn)
Second: COc1ccc(-n2c(=O)c3c4c(sc3n(CC(=O)NCc3ccco3)c2=O)CCC4)c(OC)c1
The “hERG current change (%, negative = inhibition) at 10uM” value of the first is lower: -5.55% for the first, -4.75% for the second.

First: CCN(CC)CCCC(C)NC(=O)c1ccc(C(F)(F)F)cc1.Cl (stereo not drawn)
Second: CCN(CC)CCCNc1oc(/C=C/c2ccccc2)nc1C#N
The “hERG current change (%, negative = inhibition) at 10uM” value of the first is higher: -7.01% for the first, -71% for the second.

Going from `CCOC(=O)N1CCN(C(=O)Cn2nc(C)n3nc(-c4ccc(OC)cc4)cc3c2=O)CC1` to `Cc1ccc(-c2ccc(=O)n(CC(=O)NCCN3CCCCC3C)n2)cc1` (stereo not drawn), the “hERG current change (%, negative = inhibition) at 10uM” value falls from 13.4% to 0.96%.

Going from `CC(Sc1nnc2ccccn12)C(=O)NCc1ccc2c(c1)OCO2` (stereo not drawn) to `CC(Sc1nncn1C)C(=O)NCc1ccc2c(c1)OCO2` (stereo not drawn), the “hERG current change (%, negative = inhibition) at 10uM” value rises from 4.95% to 34.9%.

Compared with `Cn1c(SCC(=O)NCc2ccc3c(c2)OCO3)nnc1-c1cccs1`, `CCn1c(SCC(=O)NCc2ccc3c(c2)OCO3)nnc1-c1cccs1` is lower in “hERG current change (%, negative = inhibition) at 10uM” value: -17.1% for the first, -23.1% for the second.

First: CCn1c(SCC(=O)NCc2ccc3c(c2)OCO3)nnc1-c1ccncc1
Second: O=C(CSc1nnc(-c2cccs2)n1Cc1ccccc1)NCc1ccc2c(c1)OCO2
The “hERG current change (%, negative = inhibition) at 10uM” value of the first is higher: 13% for the first, -75.8% for the second.

Going from `O=C(CSc1nnc(-c2cccs2)n1-c1ccccc1)NCc1ccc2c(c1)OCO2` to `CC(Sc1nnc(-c2cccs2)n1-c1ccccc1)C(=O)NCc1ccc2c(c1)OCO2` (stereo not drawn), the “hERG current change (%, negative = inhibition) at 10uM” value falls from -43.7% to -74.8%.

Compared with `CC(Sc1nnc(-c2cccs2)n1Cc1ccccc1)C(=O)NCc1ccc2c(c1)OCO2` (stereo not drawn), `CC(NC(=O)CCn1nc(-c2ccc(Cl)cc2)ccc1=O)c1ccccc1` (stereo not drawn) is lower in “hERG current change (%, negative = inhibition) at 10uM” value: -55.9% for the first, -60.6% for the second.

First: COCC(=O)Nc1cc(C(=O)Nc2ccccc2C)ccc1Cl
Second: Cc1ccc(NC(=O)COC(=O)CCc2ccccc2)c(Cl)c1
The “hERG current change (%, negative = inhibition) at 10uM” value of the first is lower: -3.92% for the first, 27.1% for the second.

First: COc1cc(CNc2cc(C)ccc2C)cc(OC)c1OC
Second: COc1cc(C)c(NC(=S)Nc2cccc(Cl)c2)cc1OC
The “hERG current change (%, negative = inhibition) at 10uM” value of the first is lower: -4.46% for the first, 6.72% for the second.

Going from `Cc1cc(C)nc(N/N=C/c2c(CO)cnc(C)c2O)n1` to `COc1cccc(-c2nnc(SCC(=O)Nc3ccc(OC)c(OC)c3)n2N)c1`, the “hERG current change (%, negative = inhibition) at 10uM” value rises from -10.7% to 14.3%.

Compared with `O=C(Nc1cccc2oc(=O)ccc12)c1ccc([N+](=O)[O-])cc1[N+](=O)[O-]`, `COc1ccccc1NC(=O)c1ccc([N+](=O)[O-])cc1[N+](=O)[O-]` is higher in “hERG current change (%, negative = inhibition) at 10uM” value: -59.9% for the first, -19.6% for the second.

Going from `O=C(Nc1ncccn1)c1ccc([N+](=O)[O-])cc1[N+](=O)[O-]` to `CCOc1ccccc1C(=O)Nc1ccc2nc(N3CCN(c4ncccn4)CC3)cc(C)c2c1`, the “hERG current change (%, negative = inhibition) at 10uM” value falls from -7.61% to -8.08%.

First: CCCCNC(=O)Cn1nc(-c2ccc(C)cc2)ccc1=O
Second: COCCNC(=O)CCn1nc(-c2ccc(C)cc2)ccc1=O
The “hERG current change (%, negative = inhibition) at 10uM” value of the first is higher: -1.13% for the first, -34.4% for the second.

First: CC(NC(=O)Cn1nc(-c2ccccc2)ccc1=O)c1ccccc1 (stereo not drawn)
Second: CC(C)CCNC(=O)CCn1nc(-c2ccccc2)ccc1=O
The “hERG current change (%, negative = inhibition) at 10uM” value of the first is higher: -13.4% for the first, -46.8% for the second.

First: Cc1ccc(-c2ccc(=O)n(CCC(=O)NCc3ccccn3)n2)cc1
Second: O=C(CCn1nc(-c2ccc(Cl)cc2)ccc1=O)NCc1ccccn1
The “hERG current change (%, negative = inhibition) at 10uM” value of the first is lower: -61% for the first, -32% for the second.

Going from `CCCCN(C)CCNC(=O)CCn1nc(-c2ccc(C)cc2)ccc1=O` to `CCCCN(C)CCNC(=O)CCn1nc(-c2ccc(Cl)cc2)ccc1=O`, the “hERG current change (%, negative = inhibition) at 10uM” value rises from -83.4% to -67.1%.

Going from `Cc1ccc(-c2ccc(=O)n(CC(=O)NCCCN3CCCCC3C)n2)cc1` (stereo not drawn) to `Cc1ccc(-c2ccc(=O)n(CCC(=O)NCCN3CCCCC3C)n2)cc1` (stereo not drawn), the “hERG current change (%, negative = inhibition) at 10uM” value falls from -10.3% to -58.7%.

First: COCCCNC(=O)CCn1nc(-c2ccc(Cl)cc2)ccc1=O
Second: COCCNC(=O)CCn1nc(-c2ccc(Cl)cc2)ccc1=O
The “hERG current change (%, negative = inhibition) at 10uM” value of the first is higher: -27.9% for the first, -30.2% for the second.

Going from `O=C(CCc1ccccc1)NCCCNC(=O)CCc1ccccc1` to `Cc1ccc(NC(=O)CC(C(=O)O)c2ccccc2)cc1` (stereo not drawn), the “hERG current change (%, negative = inhibition) at 10uM” value rises from 7.49% to 8.15%.

First: C=CCn1c(C)nnc1SCC(=O)Nc1nccs1
Second: CC(C)CCNC(=O)CCn1nc(-c2ccc(Cl)cc2)ccc1=O
The “hERG current change (%, negative = inhibition) at 10uM” value of the first is higher: 16.6% for the first, -54.6% for the second.

First: NC(=O)c1ccccc1NC(=O)/C=C/c1c(Cl)cccc1Cl
Second: O=C(CSCc1c(F)cccc1Cl)Nc1ccccc1C(=O)N1CCOCC1
The “hERG current change (%, negative = inhibition) at 10uM” value of the first is lower: -31.3% for the first, 5.4% for the second.

Going from `Cc1ccc(-c2nnc(N)o2)cc1` to `N#CC1=C(c2ccc(-c3ccccc3)cc2)COC1=O`, the “hERG current change (%, negative = inhibition) at 10uM” value falls from 9.43% to -15.1%.

Compared with `CCCCNC(=O)CCn1nc(-c2ccc(Cl)cc2)ccc1=O`, `CN(C)CCNC(=O)CCn1nc(-c2ccc(Cl)cc2)ccc1=O` is higher in “hERG current change (%, negative = inhibition) at 10uM” value: -23.4% for the first, -15.4% for the second.

Going from `Cc1ccc(C)c(-c2ccc(=O)n(Cc3cccc(Br)c3)n2)c1` to `Cc1cccc(CN2CCC(CNC(=O)Cn3ncc4c([nH]c5ccccc54)c3=O)CC2)c1`, the “hERG current change (%, negative = inhibition) at 10uM” value falls from 10.7% to -23.1%.

Compared with `O=C(OCC(=O)c1c[nH]c2ccccc12)c1cc2ccccc2cc1O`, `Cc1ccc(NC(=O)Cn2ncc3c([nH]c4ccccc43)c2=O)cc1Cl` is higher in “hERG current change (%, negative = inhibition) at 10uM” value: 1.38% for the first, 21.4% for the second.

Going from `COc1ccc2nc3oc(C(=O)N4CCC5(CC4)OCCO5)cc3cc2c1` to `COc1ccccc1/C=C/CN1CCC(Oc2ccc(C(=O)N3CCCC3)cc2)CC1`, the “hERG current change (%, negative = inhibition) at 10uM” value falls from -16.5% to -24.3%.

Compared with `O=C(Cn1ncc2c([nH]c3ccccc32)c1=O)Nc1cccnc1`, `O=C(Cn1ncc2c([nH]c3ccccc32)c1=O)Nc1ccc(CN2CCCCC2)cc1` is lower in “hERG current change (%, negative = inhibition) at 10uM” value: 10.3% for the first, -65.8% for the second.

Going from `O=C(Cn1ncc2c([nH]c3ccccc32)c1=O)NCC1CCN(Cc2ccc(F)cc2)CC1` to `O=C(Cn1ncc2c([nH]c3ccccc32)c1=O)NCC1CCN(Cc2ccccc2F)CC1`, the “hERG current change (%, negative = inhibition) at 10uM” value rises from -66% to -44.2%.

Compared with `CS(=O)(=O)N(CC(O)CON=C1c2ccccc2-c2ccccc21)c1ccc(F)cc1` (stereo not drawn), `CCCn1nc(C(=O)NNC(=O)CCCOc2ccc(OC)cc2)c2ccccc2c1=O` is lower in “hERG current change (%, negative = inhibition) at 10uM” value: 8.83% for the first, -8.53% for the second.

First: O=C(Cc1ccc(Cl)cc1)c1c[nH]c(C(=O)NCc2cccnc2)c1
Second: O=C(NCCN1CCOCC1)c1ccc2c(c1)N(Cc1ccc(F)cc1)C(=O)CS2
The “hERG current change (%, negative = inhibition) at 10uM” value of the first is lower: -0.756% for the first, 0.414% for the second.

Compared with `CCN1CCN(c2oc(/C=C/c3ccccc3)nc2C#N)CC1`, `CN1CCN(c2oc(/C=C/c3ccccc3)nc2C#N)CC1` is higher in “hERG current change (%, negative = inhibition) at 10uM” value: -63.1% for the first, -53.7% for the second.

Compared with `CN(C)c1oc(/C=C/c2ccccc2)nc1C#N`, `CNc1oc(/C=C/c2ccccc2)nc1C#N` is lower in “hERG current change (%, negative = inhibition) at 10uM” value: 8.93% for the first, 8.33% for the second.

Compared with `C=CCNc1oc(/C=C/c2ccccc2)nc1C#N`, `CN(C)CCNc1oc(/C=C/c2ccccc2)nc1C#N` is lower in “hERG current change (%, negative = inhibition) at 10uM” value: -28% for the first, -29.2% for the second.

First: CN(C)CCCNc1oc(/C=C/c2ccccc2)nc1C#N
Second: CCN1CCN(c2oc(-c3ccco3)nc2C#N)CC1
The “hERG current change (%, negative = inhibition) at 10uM” value of the first is lower: -32.5% for the first, -24.1% for the second.

Compared with `Cc1ccccc1CN1CCC(Oc2ccc(C(=O)N3CCCC3)cc2)CC1`, `O=C(c1ccc(OC2CCN(C/C=C/c3ccccc3)CC2)cc1)N1CCCC1` is lower in “hERG current change (%, negative = inhibition) at 10uM” value: -13.7% for the first, -75.7% for the second.

First: O=C(c1ccc(OC2CCN(Cc3ccccn3)CC2)cc1)N1CCCCCC1
Second: O=C(c1ccc(OC2CCN(C/C=C/c3ccccc3)CC2)cc1)N1CCCCC1
The “hERG current change (%, negative = inhibition) at 10uM” value of the first is higher: -14.9% for the first, -53.1% for the second.
